High-throughput results from PubChem.
KDM5B inhibitor: KDM5B demethylase inhibition; AID 1347165; KDM5B demethylase, FDH-coupled NADH fluorescence (FDH is formaldehyde dehydrogenase); 220,000 compounds, 2.6% hits; Potency, µM (highest dose often 57.7 µM), most hits filed as inhibitors; active = well fitted inhibition curve with a large enough effect; also: 0% is about no effect; nearly all actives have a fitted effect of over 70% in size
Target sequence (Q9UGL1 whole entry, looked up): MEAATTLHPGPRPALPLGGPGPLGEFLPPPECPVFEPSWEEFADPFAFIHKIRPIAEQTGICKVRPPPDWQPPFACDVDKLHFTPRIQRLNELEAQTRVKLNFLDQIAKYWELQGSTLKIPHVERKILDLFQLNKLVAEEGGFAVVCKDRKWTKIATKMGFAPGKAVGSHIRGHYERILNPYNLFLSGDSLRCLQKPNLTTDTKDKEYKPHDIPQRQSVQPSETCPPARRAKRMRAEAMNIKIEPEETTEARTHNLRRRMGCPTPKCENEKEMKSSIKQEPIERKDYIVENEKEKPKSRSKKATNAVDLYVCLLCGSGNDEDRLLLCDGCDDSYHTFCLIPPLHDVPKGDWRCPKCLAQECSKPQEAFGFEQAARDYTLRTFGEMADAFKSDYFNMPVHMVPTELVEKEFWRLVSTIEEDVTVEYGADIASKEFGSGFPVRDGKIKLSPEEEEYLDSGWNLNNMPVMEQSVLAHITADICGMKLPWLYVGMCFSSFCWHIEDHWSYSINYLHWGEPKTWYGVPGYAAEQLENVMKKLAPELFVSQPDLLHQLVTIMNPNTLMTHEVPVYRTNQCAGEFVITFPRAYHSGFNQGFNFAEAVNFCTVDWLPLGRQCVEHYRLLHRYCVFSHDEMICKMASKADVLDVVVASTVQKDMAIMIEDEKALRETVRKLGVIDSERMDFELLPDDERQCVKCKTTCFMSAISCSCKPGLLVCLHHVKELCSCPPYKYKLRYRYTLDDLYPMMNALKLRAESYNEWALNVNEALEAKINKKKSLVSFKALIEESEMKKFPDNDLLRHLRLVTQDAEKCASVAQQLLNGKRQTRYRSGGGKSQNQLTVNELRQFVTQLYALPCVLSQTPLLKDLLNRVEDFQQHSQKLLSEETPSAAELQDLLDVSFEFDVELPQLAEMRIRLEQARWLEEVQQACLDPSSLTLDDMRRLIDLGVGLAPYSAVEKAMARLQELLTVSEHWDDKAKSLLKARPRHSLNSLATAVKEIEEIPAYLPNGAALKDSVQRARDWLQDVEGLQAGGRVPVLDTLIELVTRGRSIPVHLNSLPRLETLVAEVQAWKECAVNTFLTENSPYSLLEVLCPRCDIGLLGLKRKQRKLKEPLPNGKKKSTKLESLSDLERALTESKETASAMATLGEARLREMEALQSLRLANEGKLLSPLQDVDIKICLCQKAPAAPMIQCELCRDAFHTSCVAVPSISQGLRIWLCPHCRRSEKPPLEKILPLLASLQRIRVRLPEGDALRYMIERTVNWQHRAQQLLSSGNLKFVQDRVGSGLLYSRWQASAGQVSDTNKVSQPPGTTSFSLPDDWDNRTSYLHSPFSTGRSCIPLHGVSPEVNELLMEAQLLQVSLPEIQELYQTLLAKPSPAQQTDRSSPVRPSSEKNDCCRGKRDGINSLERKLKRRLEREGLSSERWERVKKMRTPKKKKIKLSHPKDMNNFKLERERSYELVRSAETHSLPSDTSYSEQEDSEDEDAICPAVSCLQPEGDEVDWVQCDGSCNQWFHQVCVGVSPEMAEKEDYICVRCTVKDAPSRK
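Compound dilutions met 200 nM (final) KDM5BΔAP for 10 min at room temperature before substrate addition. The substrate mix held 12.5 µM H3K4me3 with cofactors 25 µM α-ketoglutarate and 50 µM Fe²⁺. NADH signal gain over 30 min defined activity.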
* marks the source's active call; other numbers are inactive results; i = inactive. Shown is part of a subset that was picked to be rich in hits. Potency is read from the fitted curve at half-maximal effect.

SMILES	KDM5B inhibitor
COc1cccc(-c2cc(-c3cccc(OC)c3)[nH]n2)c1	i
O=c1c2c3c(nn2ccn1Cc1cc(F)ccc1F)CCCC3	i
O=C(C1CCN(S(=O)(=O)N2CCOCC2)CC1)N1CCc2nc3cc[nH]n3c(=O)c2C1	31.6µM*
COCC(=O)N1CCN(Cc2nc(-c3cccs3)oc2C)CC1	i
CCN(CC)S(=O)(=O)c1cc(-c2nc(-c3cccc(F)c3)no2)sc1C	i
COc1ccc(N2C(=O)CSC23CCN(C(=O)c2cccc(OC)c2)CC3)cc1	i
Cc1ccc(CN2CCCC(C(=O)N3CCN(c4ccccn4)CC3)CCNC(=O)CC2)s1 (stereo not given)	28.2µM*
O=C(c1ccccc1)N1CCC(Oc2ncccc2C(=O)N2CCCCC2)C1 (stereo not given)	i
COCCCNC(=O)c1c(-c2ccccc2)c(-c2ccccc2)nn(C)c1=O	i
COc1ccc(C(=O)N2CCOC(Cc3cccc(C(F)(F)F)c3)C2)o1 (stereo not given)	i
CC1(COc2ccc3[nH]ccc3c2)COc2ccc(C(=O)N3CC(O)C3)cc2N1 (stereo not given)	35.5µM*
O=C(NC1CCCN(c2ccc(C(F)(F)F)cn2)C1)c1ccnc(Cl)c1 (stereo not given)	i
COc1cc(NC(=O)CN(C)S(=O)(=O)c2ccc3c(c2)CCCC(=O)N3)cc(OC)c1OC	i
CCOc1ccc(C(=O)Nc2ccc(S(=O)(=O)N(Cc3ccccc3)c3ccccc3)cc2)cc1	i
COc1cc(-c2cc3c(nc2-c2ccccc2)nc(C(=O)NC2CCN(C)CC2)n3C)ccn1	i
CCCNC(=O)c1cc(C)nc2ccccc12	i
O=C1NCCCCCCN(C(=O)c2ccoc2)[C@H]2C[C@H](C(=O)N3CCN(c4ccccn4)CC3)C[C@@H]12	31.6µM*
Cn1nc(C(=O)NCc2ccccc2CN2CCCC2)c2ccccc2c1=O	i
CC(C)=CCC1(CO)CCCN(CC(=O)N2CCCCCC2)C1 (stereo not given)	i
COCC1CN(S(=O)(=O)Cc2ccc(F)cc2)CC12CCNCC2 (stereo not given)	i
COc1ccc(Cl)cc1C(=O)N1CCCN(c2cc(-c3ccccc3)[nH]n2)CC1	i
CCCN1CCCCC12Cc1ccccc1CN(C(=O)C1CCCC1)C2 (stereo not given)	50.1µM*
O=C(Cc1scnc1-c1cccs1)NCCc1ccc(Cl)cc1	i
CCc1ccc(NC(=O)c2nc3ccccc3nc2N2CCCC2)cc1	i
CC(=O)Nc1ccc(NC(=O)CCSC2CCc3ccccc3NC2=O)cc1 (stereo not given)	i
SMILES	KDM5B inhibitor
Cc1ccc(S(=O)(=O)c2cn(CC(=O)Nc3ccc(C)c(Cl)c3)c3ccc(C)cc3c2=O)cc1	i
CCCCCCCCCc1ccc(C(=O)O)cc1	i
O=C(NC1CCN(Cc2ccccc2)CC1)c1cc2n(n1)CC(c1ccc(Cl)cc1)OC2 (stereo not given)	i
Fc1ccccc1NC(=S)Nn1cnnc1	i
Fc1ccc(CNc2ccc(F)c(Cl)c2)cc1F	i
CC(C)Cc1nnc(C(=O)Nc2ccc(C(=O)NCCN3CCCCC3C)cc2)s1 (stereo not given)	i
COc1cccc(CN2CCc3nn(C)c(=O)n3CC2)n1	i
CC1=C(c2ccc(C)c(C)c2)S(=O)(=O)N=C1N1CCN(c2cccc(C)c2)C(C)C1 (stereo not given)	i
COC(=O)Cc1c(OC)ccc2cc(Br)ccc12	i
C[C@@H]1CN(C(=O)CCc2cnccn2)CC[C@@]1(O)C1CCOCC1	i
O=C(NCCCn1nccc1C1CC1)[C@H]1CNC[C@@H](C(=O)N2CCCC2)C1	i
CC(=O)Nc1cccc(-c2ncc3c(n2)OCCN(Cc2ccc(F)cc2F)C3=O)c1	31.6µM*
CCn1cc(Cl)c(C(=O)N2CCc3c(nc4cc(-c5ccccc5)[nH]n4c3=O)C2)n1	25.1µM*
CC(C)c1ccc(CC(=O)N2CCCc3ncc(C(=O)NCCc4cnc[nH]4)cc32)cc1	i
CO[C@H]1C(=O)N(C2CCNCC2)[C@H]1c1ccncc1	i
Cc1ccc(Cn2c(=O)n(CCCCC(=O)NCc3ccc4c(c3)OCO4)c(=O)c3ccccc32)cc1	i
O=C(COc1cc2oc(=O)cc(-c3ccccc3)c2cc1Cl)NCCCO	i
C=CCN1CC2(CCC1=O)CCN(CC1CCCCO1)CC2 (stereo not given)	i
CCCC12CN3CC(CCC)(CN(C1)C3c1ccc(OC(C)C)cc1)C2=O (stereo not given)	i
O=C(O)CCNS(=O)(=O)c1ccc(OC(F)(F)F)cc1	i
COc1ccccc1NC(=O)NC1CC(=O)N(Cc2cccc(F)c2)C1 (stereo not given)	i
Cc1cn2nc(C(=O)NCc3ccccc3Cl)cc2c(N2CCCC2)n1	i
CN(C)CCNC(=O)CCC[C@@H]1[C@H]2CCCN3CCC[C@@H](CN1C)[C@@H]23	i
CN(C)CCNC(=O)c1cc(-c2ccccn2)nc2ccccc12	i
CCn1ncc(NC(=O)Cn2ncc3cc(-c4ccc(N(C)C)cc4)ccc32)n1	14.1µM*
SMILES	KDM5B inhibitor
CCOc1ccc2c(n1)CCN(C(=O)c1cnccn1)C2	i
CCC(C)(C)C(=O)N1CCC(N2C(=O)CCC2C(=O)NCc2ccccc2)CC1 (stereo not given)	i
CCOc1ccc(-c2cc3c(=O)n(CCNC(=O)c4ccccc4OC)ccn3n2)cc1	31.6µM*
Cc1cc(CNC(=O)c2cc(C)nc3ccccc23)c2ccccc2n1	i
CC(NC(=S)NC(C)C1CC2CCC1C2)c1ccccc1 (stereo not given)	i
COc1ccc(C(C)=O)cc1CN(C)Cc1ccccc1	i
O=C(NCCc1nc(Cc2ccccc2)no1)C1CNCCO1 (stereo not given)	i
CN1CCC2(C1)CN(CC1CC1)c1ccc(C(=O)NC3COC3)cc12 (stereo not given)	35.5µM*
O=C(NC1CC1)c1ccc2c(c1)CCCC2	i
Cc1ccccc1C(=O)N1CCC(N2CCCCCC2=O)CC1	20µM*
CCc1ccc(C(=O)c2cn(CC(=O)NC3CCCCC3)c3nc(C)ccc3c2=O)cc1	i
CN(C)C(=O)c1ccccc1Br	i
Cc1cc(-c2cc3c(nc2-c2ccccc2)nc(C(=O)NC2CCN(C)CC2)n3C)ccn1	31.6µM*
O=C([C@@H]1C[C@H](F)CN1S(=O)(=O)Cc1ccccc1F)N1CCc2ccccc2C1	i
CCOC(=O)CNC(=O)c1cc2n(n1)CC(c1ccc(Br)cc1)OC2 (stereo not given)	i
Cn1c(SCc2ccc(F)cc2)nc2c([nH]c3ccccc32)c1=O	i
CN(CC(=O)N[C@H]1[C@H]2CCO[C@H]2[C@@H]1N(C)C)Cc1ccc(F)cc1	i
Nc1ncccc1CNC(=O)[C@H]1CCC[C@H](O)C1	25.1µM*
CC1(C)NC(=O)N(CCC(=O)Nc2cccc3cccnc23)C1=O	i
O=C(NCCc1nc(Cc2ccccc2)no1)c1ccc2nccn2c1	17.8µM*
CC(=O)Nc1ccc(CC(=O)N2CCc3c(c(-c4nncn4CC4CC4)nn3C)C2)cc1	i
O=C(Nc1ccc(F)cc1F)Nc1ncc(Cl)cc1Cl	i
Cc1cnn(CC(=O)N[C@@H]2CN(C3CCOCC3)C[C@H]2CN(C)C)c1	i
